Screening data: PubChem BioAssay, National Center for Advancing Translational Sciences (NCATS)
D2 PAM-1: HTS Assay for Positive Allosteric Modulators of the Human D2 Dopamine Receptor: Primary Screen for Potentiators; potentiation, % at 10 µM; HEK293 T-REx D2, calcium flux, EC20 dopamine potentiation; hit rate 0.34% among 340,000;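 active = potentiation over 3 SD above the plate norm, cut at about 30% in these data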; note: 0% is about no effect
Target sequence (P14416 whole entry, looked up): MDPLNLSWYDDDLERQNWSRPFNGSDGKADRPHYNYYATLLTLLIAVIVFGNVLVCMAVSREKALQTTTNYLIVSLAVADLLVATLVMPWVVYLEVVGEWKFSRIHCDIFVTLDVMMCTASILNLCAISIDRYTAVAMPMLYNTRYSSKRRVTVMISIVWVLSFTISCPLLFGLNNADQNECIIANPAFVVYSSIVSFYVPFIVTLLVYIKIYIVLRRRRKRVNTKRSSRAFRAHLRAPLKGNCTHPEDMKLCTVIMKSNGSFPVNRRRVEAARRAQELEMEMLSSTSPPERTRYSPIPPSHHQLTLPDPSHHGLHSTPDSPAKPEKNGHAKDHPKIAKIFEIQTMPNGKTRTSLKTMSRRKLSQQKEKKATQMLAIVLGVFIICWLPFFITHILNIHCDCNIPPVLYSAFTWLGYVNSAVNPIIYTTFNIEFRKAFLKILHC
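Potentiation of an EC20 dopamine calcium response measured kinetically over 180 s, after a preceding 180 s compound-only read flagging agonists. Cells: inducible Hek293 Trex D2 line, 4000/well, cultured overnight at 30 C before dye loading.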
D2 antagonist: HTS Assay for Allosteric Antagonists of the Human D2 Dopamine Receptor: Primary Screen for Antagonists | inhibition, % at 10 µM | AID 485344, 2010 | D(2) dopamine receptor (Homo sapiens), P14416 | HEK293 TREx D2 cells, calcium flux, dopamine EC80 | hit rate 2% among 340,000; in the data active = inhibition above about 30%; inactive = below that, where a call was filed; note: 0% is about no effect
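Calcium mobilization kinetics were recorded at 1 s intervals in tetracycline-induced HEK293 T-REx D2 cells, first for 180 s after compound addition and then 180 s after EC80 dopamine.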
D2 ag-1: Beta-Arrestin HTS for Positive Allosteric Modulators of the Human D2 Dopamine Receptor: Agonists; DiscoveRx PathHunter D2 beta-arrestin, luminescence, 90 min; 100% = 57 uM dopamine signal; D(2) dopamine receptor (Homo sapiens), P14416; activation, % (concentration not given with the values); hit rate 0.084% among 360,000; in the data active = activation above about 40%; inconclusive = between about 15% and that limit
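DiscoveRx PathHunter D2 beta-arrestin cells (2,100/well) attached overnight, then compound-stimulated 90 min at 37 C in HBSS/10 mM HEPES/0.1% Tween-20 buffer; beta-galactosidase complementation read by luminescence after 1 h at ambient temperature. Dopamine 57 uM final (EC100) as control.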
D2 PAM-2: Beta-Arrestin HTS for Positive Allosteric Modulators of the Human D2 Dopamine Receptor: Potentiators; D(2) dopamine receptor (Homo sapiens), P14416; DiscoveRx D2 beta-arrestin cells, luminescence, 90 min; 100% = 57 uM dopamine signal; potentiation, % (test concentration not listed); hit rate 0.23% among 360,000; AID 624464, 2012; in the data active = potentiation above about 50%; inconclusive = mostly about 30% to 49%
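PathHunter D2 cells, attached overnight at 37 deg C, received compound in DMSO plus dopamine at EC20 (50 nM final) for 90 min at 37 deg C. Beta-arrestin recruitment was read as luminescence after 1 h with detection reagent at ambient temperature.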
D2 ag-2: HTS Assay for Allosteric Agonists of the Human D2 Dopamine Receptor: Primary Screen for Agonists | HEK293 T-REx D2 cells, calcium flux agonist mode | D(2) dopamine receptor (Homo sapiens), P14416 | AID 485358, 2010 | hit rate 0.53% among 340,000 | activation, % at 2 µM;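 active = activation over 3 SD above normal in the single-dose calcium agonist read, cut at about 30% in these data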; note: 0% is about no effect
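Calcium-flux readout, 1 cycle/sec over 180 s following compound pin transfer, in inducible HEK293 Trex D2 cells (force-coupled); dopamine controls included. Positive calcium responses during this window marked compounds as potential agonists.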
Numbers without * were called inactive; u = inconclusive; x = not tested or not shown. Compounds with a hit are over-represented: about 2.4% of the library has one in this group of screens.

SMILES	D2 PAM-1	D2 antagonist	D2 ag-1	D2 PAM-2	D2 ag-2
CN(C)c1ccc(N=Cc2cccn2C)cc1	31*	-23	6	-20	0
CCN1CCN(CCn2c(=S)[nH]c3ccccc3c2=O)CC1	-18	11	-3	-34	0
CCN(Cc1ccccc1)C(=O)Cn1c(=O)n(Cc2ccccc2)c(=O)c2c1c1cc(OC)ccc1n2C	-15	x	x	x	0
CC(=O)C(=Nc1ccc(Cl)cc1Cl)NNc1cccc(Cl)c1	-6	-15	u	125*	-1
COc1ccc(OC)c(NS(=O)(=O)c2ccc(Br)s2)c1	-9	-3	x	x	-1
COc1ccc(-c2cc(C(F)F)n3ncc(C(=O)N4CCN5CCCC5C4)c3n2)cc1 (stereo not given)	0	52*	-1	-37	0
CN(C)S(=O)(=O)c1ccc(Cl)c(NC(=O)CN2CCCCCC2)c1	-30	34*	-3	-22	-3
CCOc1ccc(CNCc2c(C(=O)O)n(Cc3ccccc3F)c3cc(OC)ccc23)cc1	-19	x	x	x	0
CCN(CC(=O)Nc1c(F)cccc1F)C(=O)Cc1csc(-c2ccccc2)n1	-5	35*	-5	-7	-1
